From PubChem BioAssay (Tox21)
Results filed as inconclusive are left out. Some structures have more than one record in an assay (separate samples or runs), and their calls can disagree. Calls of active or inactive are those of the source. Unless noted, the call rests on the fitted dose curve; in most records, active means well fitted curve in the direction sought with a large enough effect in the repeat runs; inconclusive means weak or mixed curves; inactive means no such curve, though single readings can be large; an effect the other way counts as inactive or inconclusive.

Columns and labels:
[1] = qHTS assay to identify small molecule antagonists of the sonic hedgehog signaling (Shh) pathway (AID 1259369; calls by dose curve; further: nearly all actives have a fitted effect of over 45% in size; further: potency means the concentration at half of the fitted maximal effect)
How it was run: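 Screening used 3T3Gli1-Luc cells at 2,000 per well, compounds delivered in DMSO, and conditioned medium as agonist stimulus; plates incubated 24hr at 37 C and 5% CO2 before a 30min luciferase step.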

[2] = biological target: Estrogen receptor beta (Homo sapiens) (UniProt Q92731); test: qHTS assay to identify small molecule agonists of the estrogen receptor beta (ER-beta) signaling pathway (AID 1259377; active means well fitted activation curve with a large enough effect in the signal ratio in the repeat runs, not every such curve was filed as active; the % refers to the signal ratio)
Chain of Estrogen receptor beta (Homo sapiens) (Q92731 whole entry, looked up, the tested form may be a part): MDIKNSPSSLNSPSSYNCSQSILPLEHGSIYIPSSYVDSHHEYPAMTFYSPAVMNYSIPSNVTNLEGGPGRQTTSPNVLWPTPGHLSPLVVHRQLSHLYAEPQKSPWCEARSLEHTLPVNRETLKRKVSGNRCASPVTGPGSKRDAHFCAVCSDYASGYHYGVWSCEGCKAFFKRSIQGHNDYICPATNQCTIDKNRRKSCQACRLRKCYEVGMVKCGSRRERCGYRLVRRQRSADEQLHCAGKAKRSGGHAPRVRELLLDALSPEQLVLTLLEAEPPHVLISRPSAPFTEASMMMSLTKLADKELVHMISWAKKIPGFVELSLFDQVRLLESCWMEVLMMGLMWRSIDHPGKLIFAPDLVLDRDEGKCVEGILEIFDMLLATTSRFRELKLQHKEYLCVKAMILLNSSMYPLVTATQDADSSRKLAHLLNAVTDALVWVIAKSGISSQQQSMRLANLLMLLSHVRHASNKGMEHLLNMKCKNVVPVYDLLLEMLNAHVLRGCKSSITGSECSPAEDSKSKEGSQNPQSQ
How it was run: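 Agonist mode cell assay in GripTite HEK293T cells expressing an ER-beta fusion that drives beta-lactamase from an Upstream Activator Sequence; 16 hr compound exposure at 37C, then 2 h LiveBLAzer B/G FRET substrate at room temperature, fluorescence read-out.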

[3] = biological target: Estrogen receptor beta (Homo sapiens) (UniProt Q92731); test: qHTS assay to identify small molecule antagonists of the estrogen receptor beta (ER-beta) signaling pathway (AID 1259378; active means well fitted inhibition curve with a large enough effect in the signal ratio in the repeat runs, not every such curve was filed as active; the % refers to the signal ratio)
How it was run: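 ER-beta-UAS-bla HEK293T (GripTite) cells in 2% charcoal-stripped FBS medium were preincubated 6 hr at 37C, dosed with compound, then stimulated with 1 nM E2 (final) for 16 hr; beta-lactamase reporter read by B/G FRET fluorescence after 2 hr substrate loading.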

[4] = qHTS assay to identify small molecule agonists of the androgen receptor (AR) signaling pathway in the presence of an antagonist - cell viability counter screen (AID 1259379);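 further: MDA-kb2 human breast cancer cells carrying an MMTV luciferase reporter; series mostly up to about 92 µM; nearly all actives have a fitted effect of over 25% in size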
How it was run: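 In MDA-kb2 cells (human breast carcinoma, MMTV-luciferase), compounds at 15 concentrations plus 3.0uM nilutamide; 16 hr, 37C, 0% CO2; CellTiter-Fluor fluorescence read for viability.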

[5] = qHTS assay to identify small molecule agonists of the estrogen receptor beta (ER-beta) signaling pathway - cell viability counter screen (AID 1259380); further: nearly all actives have a fitted effect of over 30% in size
How it was run: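 Viability of ER-beta-UAS-bla HEK293T cells was determined by CellTiter-Glo luminescence following 16 hr treatment with test compounds at 37C.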

[6] = biological target: Androgen receptor (Homo sapiens) (UniProt P10275); test: qHTS assay to identify small molecule agonists of the androgen receptor (AR) signaling pathway in the presence of an antagonist (AID 1259381; calls by dose curve; further: nearly all actives have a fitted effect of over 15% in size)
Chain of Androgen receptor (Homo sapiens) (P10275 whole entry, looked up): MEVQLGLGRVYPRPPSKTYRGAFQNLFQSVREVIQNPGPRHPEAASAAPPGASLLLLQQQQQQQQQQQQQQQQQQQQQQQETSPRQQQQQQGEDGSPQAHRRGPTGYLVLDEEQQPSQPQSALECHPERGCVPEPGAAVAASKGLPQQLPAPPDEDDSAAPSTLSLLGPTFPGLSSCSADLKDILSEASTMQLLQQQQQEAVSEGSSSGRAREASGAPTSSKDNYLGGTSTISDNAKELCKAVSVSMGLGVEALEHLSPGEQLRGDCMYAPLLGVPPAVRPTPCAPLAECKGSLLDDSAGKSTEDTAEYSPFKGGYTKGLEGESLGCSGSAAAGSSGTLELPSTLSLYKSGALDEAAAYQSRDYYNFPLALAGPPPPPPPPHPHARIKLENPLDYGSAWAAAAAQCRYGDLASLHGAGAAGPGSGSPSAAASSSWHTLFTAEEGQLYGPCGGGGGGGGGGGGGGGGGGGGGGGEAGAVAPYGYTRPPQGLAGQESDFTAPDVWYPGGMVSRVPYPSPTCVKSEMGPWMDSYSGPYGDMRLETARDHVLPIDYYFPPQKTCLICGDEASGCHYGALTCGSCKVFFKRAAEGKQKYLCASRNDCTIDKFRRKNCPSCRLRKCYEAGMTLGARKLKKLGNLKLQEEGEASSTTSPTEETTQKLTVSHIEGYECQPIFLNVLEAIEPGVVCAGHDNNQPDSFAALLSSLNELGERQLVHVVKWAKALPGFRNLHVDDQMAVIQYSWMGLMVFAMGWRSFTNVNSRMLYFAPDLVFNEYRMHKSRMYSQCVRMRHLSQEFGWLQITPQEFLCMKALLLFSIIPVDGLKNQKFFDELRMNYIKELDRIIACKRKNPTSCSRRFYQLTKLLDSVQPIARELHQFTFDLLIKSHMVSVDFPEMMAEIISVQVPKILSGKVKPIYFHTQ
How it was run: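 Here, 15-concentration compound series were pin-transferred onto MDA-kb2 MMTV-luciferase cells already dosed with nilutamide (3.0uM final). After 16hr at 37C, ONE-Glo was added and luminescence read 30min later at room temperature.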

[7] = qHTS assay to identify small molecule antagonists of the estrogen receptor beta (ER-beta) signaling pathway - cell viability counter screen (AID 1259382); further: series mostly up to about 92 µM; nearly all actives have a fitted effect of over 55% in size
How it was run: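 Tox21 10K library tested in qHTS format on ER-beta-bla HEK293T cells stimulated with 1nM E2; 16 hr treatment at 37C. Same-well CellTiter-Glo luminescence served as the cell viability measure.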

[8] = qHTS assay to identify small molecule agonists or antagonists of the thyroid stimulating hormone receptor (TSHR) signaling pathway - wild type cell line counter screen (AID 1259384; calls by dose curve)
How it was run: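 Wild-type HEK293 cells were plated 18 h at 37 C/5% CO2, pin-dosed with compound plus Ro20-1724 medium, held 30 min at room temperature, then given cAMP-d2 and anti-cAMP-cryptate; fluorescence was read after 1 h. Fifteen concentrations, triplicate.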

[9] = biological target: Thyrotropin receptor (Homo sapiens) (UniProt P16473); test: qHTS assay to identify small molecule antagonists of the thyroid stimulating hormone receptor (TSHR) signaling pathway (AID 1259385; calls by dose curve; further: nearly all actives have a fitted effect of over 20% in size)
Chain of Thyrotropin receptor (Homo sapiens) (P16473 whole entry, looked up): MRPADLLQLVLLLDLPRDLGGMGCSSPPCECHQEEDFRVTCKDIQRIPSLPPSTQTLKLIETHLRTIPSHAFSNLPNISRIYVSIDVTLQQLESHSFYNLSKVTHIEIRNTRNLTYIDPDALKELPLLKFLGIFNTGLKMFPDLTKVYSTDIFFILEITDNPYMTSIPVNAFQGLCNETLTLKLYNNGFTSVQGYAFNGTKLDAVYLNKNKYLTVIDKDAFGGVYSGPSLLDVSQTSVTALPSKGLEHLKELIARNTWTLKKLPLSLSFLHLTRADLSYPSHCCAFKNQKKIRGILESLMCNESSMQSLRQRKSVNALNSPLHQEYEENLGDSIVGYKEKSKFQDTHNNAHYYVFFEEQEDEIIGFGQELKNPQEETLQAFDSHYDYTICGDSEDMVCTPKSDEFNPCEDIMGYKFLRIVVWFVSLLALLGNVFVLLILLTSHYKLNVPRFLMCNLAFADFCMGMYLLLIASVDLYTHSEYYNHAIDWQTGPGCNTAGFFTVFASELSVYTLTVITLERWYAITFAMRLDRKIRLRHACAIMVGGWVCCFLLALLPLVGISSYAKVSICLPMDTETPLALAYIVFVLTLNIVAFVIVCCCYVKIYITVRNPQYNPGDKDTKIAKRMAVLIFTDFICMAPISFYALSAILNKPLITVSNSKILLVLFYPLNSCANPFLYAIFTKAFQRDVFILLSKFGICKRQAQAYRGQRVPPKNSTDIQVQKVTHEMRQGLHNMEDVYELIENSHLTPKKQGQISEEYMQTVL
How it was run: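 TSHR-HEK293 cells were plated and held 18 h at 37C/5% CO2, then given compound plus Ro20-1724 and stimulated with TSH at 1.5 ng/mL final. After 30 min at room temperature, cAMP was detected with cAMP-d2/anti-cAMP-cryptate (1 h) by fluorescence.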

[10] = qHTS assay to identify small molecule agonists of the estrogen receptor alpha (ER-alpha) signaling pathway in the presence of an antagonist - cell viability counter screen (AID 1259386);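 further: series mostly up to about 92 µM; cells exposed to compounds for 22 h at 37 °C before the viability read; nearly all actives have a fitted effect of over 30% in size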
How it was run: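 Fluorescent CellTiter-Fluor viability signal from VM7Luc4E2 cells, with the reagent added during the final hour of a 22hr compound exposure at 37C in the presence of 10.0nM ICI-182,780.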

[11] = biological target: Progesterone receptor (Homo sapiens) (UniProt P06401); test: qHTS assay to identify small molecule agonists of the progesterone receptor (PR) signaling pathway (AID 1346784; calls by dose curve; further: nearly all actives have a fitted effect of over 30% in size)
Chain of Progesterone receptor (Homo sapiens) (P06401 whole entry, looked up): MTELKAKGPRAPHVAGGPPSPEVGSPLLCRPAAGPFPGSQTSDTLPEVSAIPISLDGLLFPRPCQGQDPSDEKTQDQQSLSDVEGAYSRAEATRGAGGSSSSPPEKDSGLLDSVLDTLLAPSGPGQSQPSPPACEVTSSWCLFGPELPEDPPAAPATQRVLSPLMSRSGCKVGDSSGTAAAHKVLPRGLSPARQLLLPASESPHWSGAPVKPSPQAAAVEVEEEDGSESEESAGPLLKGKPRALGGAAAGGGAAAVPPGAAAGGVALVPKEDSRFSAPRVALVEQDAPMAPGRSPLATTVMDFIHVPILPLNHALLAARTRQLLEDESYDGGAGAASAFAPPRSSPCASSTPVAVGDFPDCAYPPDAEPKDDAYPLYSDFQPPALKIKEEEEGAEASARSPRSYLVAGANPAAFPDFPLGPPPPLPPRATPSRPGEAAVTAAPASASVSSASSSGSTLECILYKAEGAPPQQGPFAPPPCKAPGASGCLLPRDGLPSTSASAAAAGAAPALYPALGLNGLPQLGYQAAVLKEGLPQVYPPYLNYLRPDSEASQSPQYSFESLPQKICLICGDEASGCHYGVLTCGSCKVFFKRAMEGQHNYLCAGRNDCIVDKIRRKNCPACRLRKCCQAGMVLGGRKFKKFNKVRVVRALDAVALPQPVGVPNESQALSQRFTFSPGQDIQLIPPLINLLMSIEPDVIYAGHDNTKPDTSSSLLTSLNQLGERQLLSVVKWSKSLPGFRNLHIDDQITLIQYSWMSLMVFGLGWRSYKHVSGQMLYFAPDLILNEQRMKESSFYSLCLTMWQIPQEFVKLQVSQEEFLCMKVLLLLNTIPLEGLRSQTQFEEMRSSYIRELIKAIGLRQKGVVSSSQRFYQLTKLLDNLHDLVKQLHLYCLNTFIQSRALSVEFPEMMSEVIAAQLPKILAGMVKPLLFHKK
How it was run: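 Cells (PR-UAS-bla HEK 293T, GripTite) were plated in assay medium containing 2% charcoal-stripped FBS and incubated 6 hr. Test compounds in DMSO were added for 16 hr at 37C. FRET substrate was then loaded for 2 hr at room temperature before fluorescence reading.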

[12] = biological target: Progesterone receptor (Homo sapiens) (UniProt P06401); test: qHTS assay to identify small molecule antagonists of the progesterone receptor (PR) signaling pathway (AID 1346795; active means well fitted inhibition curve with a large enough effect in the signal ratio in the repeat runs, not every such curve was filed as active; the % refers to the signal ratio)
How it was run: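 Antagonist mode: compounds tested against 1 nM (final) promegestone stimulation in HEK293T cells expressing PR-UAS-bla reporter, 16 hr at 37C, 5% CO2; beta-lactamase activity detected via B/G FRET substrate after 2 hr at room temperature.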

[13] = qHTS assay to identify small molecule antagonists of the progesterone receptor (PR) signaling pathway - cell viability counter screen (AID 1346798); further: series mostly up to about 92 µM; nearly all actives have a fitted effect of over 50% in size
How it was run: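 Counter screen for cytotoxicity: viability of PR-UAS-bla HEK293T cells was measured with CellTiter-Glo luminescence following 16 hr compound exposure in the presence of R5020.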

[14] = qHTS assay to identify small molecule agonists of the progesterone receptor (PR) signaling pathway - cell viability counter screen (AID 1346799; calls by dose curve; further: nearly all actives have a fitted effect of over 45% in size)
How it was run: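 Cells (PR-UAS-bla HEK293T) are plated at 3,000/well in 2% charcoal-stripped FBS medium, rested 6 hr, dosed and incubated 16 hr at 37C. CellTiter-Glo is then added and luminescence measured after 30 min at room temperature.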

[15] = qHTS assay to identify small molecule agonists of the TGF-beta/Smad signaling pathway - cell viability counter screen (AID 1346829); further: nearly all actives have a fitted effect of over 45% in size; further: potency means the concentration at half of the fitted maximal effect; on activity change, negative = cytotoxicity: top concentration of the series differs between compounds
How it was run: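 After overnight seating at 37 C and 5% CO2, reporter cells got compounds for 5 hr and FRET substrate for 2 hr; cell viability then came from CellTiter-Glo luminescence.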

[16] = qHTS assay to identify small molecule agonists of the TGF-beta/Smad signaling pathway (AID 1346859; active means well fitted activation curve with a large enough effect in the signal ratio in the repeat runs, not every such curve was filed as active; the % refers to the signal ratio; further: series mostly up to about 77 µM)
How it was run: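 Reporter line: HEK 293T with stably integrated SBE-controlled beta-lactamase. Compound exposure lasts 5 hr at 37 C and 5% CO2; substrate loading follows for 2 hr at room temperature, with emission read at 460 and 530 nm.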

[17] = biological target: Thyrotropin-releasing hormone receptor (Homo sapiens) (UniProt P34981); test: qHTS assay to identify small molecule agonists of the thyrotropin-releasing hormone receptor (TRHR) signaling pathway (AID 1346891; calls by dose curve; further: series mostly up to about 58 µM)
Chain of Thyrotropin-releasing hormone receptor (Homo sapiens) (P34981 whole entry, looked up): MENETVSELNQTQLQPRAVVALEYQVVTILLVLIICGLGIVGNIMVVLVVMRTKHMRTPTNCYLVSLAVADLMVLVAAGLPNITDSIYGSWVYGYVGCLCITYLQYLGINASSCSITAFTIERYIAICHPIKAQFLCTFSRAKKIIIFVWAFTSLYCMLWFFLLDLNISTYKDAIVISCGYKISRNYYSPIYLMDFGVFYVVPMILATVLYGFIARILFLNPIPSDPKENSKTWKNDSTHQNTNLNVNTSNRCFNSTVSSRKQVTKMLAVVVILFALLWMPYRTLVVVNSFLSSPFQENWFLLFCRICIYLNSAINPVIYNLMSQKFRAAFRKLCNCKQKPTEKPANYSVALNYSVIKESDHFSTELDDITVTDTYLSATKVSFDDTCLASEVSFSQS
How it was run: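 Cells: TRHR-Hek293, seeded and incubated 18 h. Dye loading: 2 h at 37 °C. Compound added from DMSO stock by pin tool. Read-out: kinetic calcium fluorescence over 3 min.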

[18] = biological target: Estrogen receptor (Homo sapiens) (UniProt P03372); test: qHTS assay to identify small molecule agonists of the estrogen receptor alpha (ER-alpha) signaling pathway in the presence of an antagonist (AID 1259383; calls by dose curve; further: top concentration of the series differs between compounds; nearly all actives have a fitted effect of over 15% in size)
Chain of Estrogen receptor (Homo sapiens) (P03372 whole entry, looked up): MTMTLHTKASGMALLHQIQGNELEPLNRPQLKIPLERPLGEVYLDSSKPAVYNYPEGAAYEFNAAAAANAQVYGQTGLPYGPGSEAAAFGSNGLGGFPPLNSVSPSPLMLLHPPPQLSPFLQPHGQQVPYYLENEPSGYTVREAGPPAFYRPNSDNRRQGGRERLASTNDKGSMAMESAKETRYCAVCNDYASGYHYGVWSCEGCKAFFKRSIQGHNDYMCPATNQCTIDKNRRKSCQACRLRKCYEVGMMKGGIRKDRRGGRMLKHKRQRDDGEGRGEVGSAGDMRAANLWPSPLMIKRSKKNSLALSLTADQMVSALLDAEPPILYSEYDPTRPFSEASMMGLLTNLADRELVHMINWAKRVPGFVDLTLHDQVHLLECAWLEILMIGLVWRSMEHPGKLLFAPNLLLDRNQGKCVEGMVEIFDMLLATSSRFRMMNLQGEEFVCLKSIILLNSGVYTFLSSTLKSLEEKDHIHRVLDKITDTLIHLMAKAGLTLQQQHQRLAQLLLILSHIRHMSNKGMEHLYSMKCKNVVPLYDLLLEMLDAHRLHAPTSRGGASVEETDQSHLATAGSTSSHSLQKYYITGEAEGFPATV
How it was run: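 In VM7Luc4E2 cells, 4,000 per well, compounds at 15 concentrations were co-incubated 22hr at 37C with 10.0nM final ICI-182,780. Luminescence from the stably transfected 4×ERE-luciferase reporter was recorded 30min after ONE-Glo addition.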

[19] = qHTS assay to identify small molecule antagonists of the TGF-beta/Smad signaling pathway - cell viability counter screen (AID 1346824); further: nearly all actives have a fitted effect of over 50% in size
How it was run: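 SBE-bla HEK 293T cells were plated overnight at 37 C, then given compounds in DMSO plus TGF-beta1 (added as 0.25 ng/mL solution) for 5 hr. After the bla read, CellTiter-Glo was added to the same wells and luminescence read after 30 min at room temperature.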

[20] = biological target: Thyrotropin-releasing hormone receptor (Homo sapiens) (UniProt P34981); test: qHTS assay to identify small molecule antagonists of the thyrotropin-releasing hormone receptor (TRHR) signaling pathway (AID 1346877; active means well fitted inhibition curve with a large enough effect in the repeat runs, not every such curve was filed as active; further: series mostly up to about 51 µM)
How it was run: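 In this cell-based calcium flux format, HEK293 cells expressing TRHR received test compound for 5 min before the agonist TRH (1 nM final). Dye loading lasted 2 h at 37 °C.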
On the % scale 0 is the no-effect control and ±100 the full control effect.

CO[Si](CCCNCCN)(OC)OC
8.76 µM (active) and inactive: Potency [1]
inactive: Potency [2] | Potency [3] | Potency [4] | Potency [5] | outcome [6] | Potency [7] | Potency [8] | Potency [9] | Potency [10] | Potency [11] | Potency [12] | Potency [13] | Potency [14] | Potency [16] | outcome [17]
31.4 µM (active) and inactive: Potency [15]

COc1c(Cl)ccc(Cl)c1C(=O)O
inactive: Potency [1] | Potency [2] | Potency [3] | Potency [4] | Potency [5] | Potency [7] | Potency [18] | Potency [8] | Potency [9] | Potency [10] | Potency [11] | Potency [12] | Potency [13] | Potency [14] | Potency [19] | Potency [15] | Potency [16] | Potency [20] | outcome [17]

O=Cc1ccc(CO)o1
inactive: Potency [1] | Potency [2] | Potency [3] | Potency [4] | Potency [5] | Potency [7] | Potency [18] | Potency [8] | Potency [9] | Potency [10] | Potency [11] | Potency [12] | Potency [13] | Potency [14] | Potency [19] | Potency [15] | Potency [16] | Potency [20] | outcome [17]

COc1ccc([C@@H]2CC(=O)c3c(O)cc(O[C@@H]4O[C@H](CO[C@@H]5O[C@@H](C)[C@H](O)[C@@H](O)[C@H]5O)[C@@H](O)[C@H](O)[C@H]4O)cc3O2)cc1OC
inactive: Potency [1] | Potency [2] | Potency [3] | Potency [4] | Potency [5] | Potency [7] | Potency [18] | Potency [8] | Potency [9] | Potency [10] | Potency [11] | Potency [12] | Potency [13] | Potency [14] | Potency [19] | Potency [15] | Potency [16] | Potency [20] | outcome [17]

CCCN(CCC)C(=O)SCC
inactive: Potency [1] | Potency [2] | Potency [3] | Potency [4] | Potency [5] | outcome [6] | Potency [7] | Potency [18] | Potency [8] | Potency [9] | Potency [10] | Potency [11] | Potency [12] | Potency [13] | Potency [14] | Potency [19] | Potency [15] | Potency [16] | Potency [20] | outcome [17]

NC(=O)NC(N)=O
inactive: Potency [1] | Potency [2] | Potency [3] | Potency [4] | Potency [5] | Potency [7] | Potency [18] | Potency [8] | Potency [9] | Potency [10] | Potency [11] | Potency [12] | Potency [13] | Potency [14] | Potency [19] | Potency [15] | Potency [16] | outcome [17]

CCCCCCCCCCCC(=O)N(C)CC(=O)O
inactive: Potency [1] | Potency [2] | activity, negative = inhibition [3] 1.54% [at 8.39 µM] | Potency [4] | activity change, negative = cytotoxicity [5] -3.5% [at 8.39 µM] | Potency [7] | Potency [18] | Potency [8] | Potency [9] | Potency [10] | Potency [11] | Potency [12] | activity change, negative = cytotoxicity [13] 0.0198% [at 8.39 µM] | Potency [14] | Potency [19] | Potency [15] | Potency [16]

CC(=O)OCCC(C)C
inactive: Potency [1] | Potency [2] | Potency [3] | Potency [4] | Potency [5] | Potency [7] | Potency [10] | Potency [11] | Potency [12] | Potency [13] | Potency [14] | Potency [19] | Potency [15] | Potency [16] | Potency [20] | outcome [17]
